The source made the active and inactive calls.

The subject of test [1] is Plasmodium falciparum Sir2 (PF13_0152, Sir2A). Put plainly: pfSir2 binders on small-molecule microarrays, primary screen, biochemical, small-molecule microarray, 635 nm fluorescence (AID 1098).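 Further: score merges spot fluorescence intensity with its signal-to-noise ratio.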 The following applies: small-molecule microarray binding, fluorescence 635 nm; higher = more signal.
Test [2] is described as follows: small-molecule microarray binders of probe aDKK1, primary screen, biochemical, biotinylated probe, 635/667 nm fluorescence (AID 1099).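 Further: score merges 667nm spot fluorescence with signal to noise across triplicate slides.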 The following applies: higher = more signal.
Test [3] in a line: small-molecule microarray binders of probe aCHRDL2, primary screen, biochemical, biotinylated probe, 635/667 nm fluorescence (AID 1100). Conditions: higher = more signal.
A short description of test [4]: splicing luciferase reporter signal modulators, primary screen, spliceosome inhibition project, cell-based, HEK293, splice +/- reporter (AID 1101).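 Further: HEK293 cells carrying a splicing-competent luciferase reporter gene; test concentration not given here.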 Conditions: luminescence, 24 h, higher = more signal, called active from +8 up or from −8 down. On the technique in general: Reporter assays use an easily measured gene product as a stand-in for the process of interest.
The target of test [5] is Fibroblast growth factor 10 (Homo sapiens) (UniProt O15520). Put plainly: FGF10 binders on small-molecule microarrays, primary screen, biochemical, small-molecule microarray, 635 nm fluorescence (AID 1102). Conditions: FGF10 binding, fluorescence 635 nm, higher = more signal.
The subject of test [6] is glycogen synthase kinase-3 (GSK3A per assay name; protocol says GSK3B). Put plainly: GSK3 binders on small-molecule microarrays, primary screen, biochemical, small-molecule microarray, 635 nm fluorescence, GSK3A (AID 1103). Further: the record names both GSK3A and GSK3B. The following applies: small-molecule microarray binding, fluorescence 635 nm; higher = more signal.
Test [7] deals with Epidermal growth factor receptor (Homo sapiens) (UniProt P00533). Put plainly: EGFR binders on small-molecule microarrays, primary screen, biochemical, small-molecule microarray, 635 nm fluorescence (AID 1104).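 Further: score merges 667 nm emission intensity with spot signal to noise over triplicate slides.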 The following applies: EGFR binding, higher = more signal.
Test [8] concerns the target Follistatin-related protein 3 (Homo sapiens) (UniProt O95633). Put plainly: FSTL3 binders on small-molecule microarrays, primary screen, biochemical, small-molecule microarray, 635 nm fluorescence (AID 1105).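 Further: score merges emission near 667 nm and signal to noise per printed spot across three slides.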 Conditions: FSTL3 binding, higher = more signal.
Test [9] concerns the target Dickkopf-related protein 1 (Homo sapiens) (UniProt O94907). Kind of test: DKK1 binders on small-molecule microarrays, primary screen, biochemical, small-molecule microarray, 635 nm fluorescence scan (AID 1106).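 Further: score merges emission near 667 nm with signal to noise over three replicate slides.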 The following applies: DKK1 binding, higher = more signal.
In test [10] the test system is Inhibin beta A chain (activin A). Kind of test: INHBA (activin A) binders on microarrays, primary screen, biochemical, small-molecule microarray, 635 nm fluorescence scan (AID 1107).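 Further: mouse activin A protein probed at 4.33 µg/mL on printed slides; score merges bound-protein fluorescence near 667 nm with spot signal-to-noise.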 The following applies: small-molecule microarray binding, higher = more signal.
The subject of test [11] is Human papillomavirus type 1a protein E7 (residues 44-93). Put plainly: HPV1a E7 fragment binders on microarrays, primary screen, biochemical, small-molecule microarray, residues 44-93, 635 nm fluorescence (AID 1108).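 Further: E7 fragment applied at 1 µg/mL in TBST for 1 h at 4 C; score combines spot fluorescence with its signal to noise ratio.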 Conditions: small-molecule microarray binding, fluorescence 635 nm; higher = more signal.
The nature of test [12]: modulators of HCV replicon luciferase signal, primary screen, HCV replication inhibitor project, Huh7 cells, luciferase reporter (AID 1109).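 Further: huh7 hepatoma cells harbouring a luciferase neomycin HCV replicon reporter; luciferase luminescence as measure of HCV replicon replication; test concentration not given here.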 The following applies: 48 h, higher = more signal. In general terms: A replicon is a self-replicating genome or part of one, used to study replication in cells.
The target of test [13] is Left-right determination factor 2 (Homo sapiens) (UniProt O00292). Kind of test: LEFTY2 binders on small-molecule microarrays, primary screen, biochemical, small-molecule microarray, 635 nm fluorescence scan (AID 1110). Conditions: LEFTY2 binding, higher = more signal.
Test [14] concerns the target Calmodulin-1 (Homo sapiens) (UniProt P0DP23). Put plainly: CALM1 binders on microarrays, EGTA buffer, profiling panel, biochemical, small-molecule microarray, Cy5-labelled CALM1 (AID 1111).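 Further: labelled calmodulin applied in Tris saline Tween buffer holding calcium plus EGTA and DTT.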 Conditions: Cy5-CALM1 binding fluorescence, higher = more signal.
The target is the same in test [15]. Put plainly: calcium-bound CALM1 binders on microarrays, profiling panel, artefact control for SMM control-protein annotation, biochemical, small-molecule microarray, Cy5-labelled CALM1, plus calcium (AID 1112).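 Further: score merges spot fluorescence with signal to noise from triplicate slides.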 The following applies: Cy5-CALM1 binding fluorescence, higher = more signal.
Test [16] is described as follows: small-molecule microarray binders of probe aWnt5a, primary screen, biochemical, biotinylated probe, 635/667 nm fluorescence (AID 1113).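 Further: score merges 667 nm fluorescence intensity with signal-to-noise per printed feature.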 Conditions: higher = more signal.
A short description of test [17]: small-molecule microarray binders of probe aShh, primary screen, biochemical, biotinylated probe, 635/667 nm fluorescence (AID 1114).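 Further: probe is biotin-labelled aShh protein from a stem cell growth factor screen; measures binding of labelled protein to compounds printed on the slide; score merges feature fluorescence at 667 nm with signal-to-noise.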 The following applies: higher = more signal.
Test [18] in a line: small-molecule microarray binders of probe aNog, primary screen, biochemical, biotinylated probe, 635/667 nm fluorescence (AID 1115).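 Further: probe is biotinylated aNog protein used at 0.15 µg/mL for 1 h at 4 C; z-score combines 667 nm fluorescence of each spot with its signal to noise.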 The following applies: higher = more signal.
Test [19] concerns the target Torsin-1A-interacting protein 1 (Homo sapiens) (UniProt Q5JTV8). Put plainly: LAP1 binders from COS7 cell lysate, primary screen, small-molecule microarray, 635/667 nm fluorescence (AID 1116). Conditions: COS7-hLAP1 lysate binding, 635 nm fluorescence, higher = more signal.
Test [20] concerns the target Alpha-bungarotoxin (Bungarus multicinctus) (UniProt P60615). Kind of test: alpha-bungarotoxin binders on microarray, profiling panel, artefact control for SMM control protein annotation, biochemical, small-molecule microarray, Alexa647 label, 635/667 nm fluorescence (AID 1117). Conditions: alpha-BTX-A647 binding fluorescence, higher = more signal.

Sequence of Torsin-1A-interacting protein 1 (Homo sapiens) (Q5JTV8 whole entry, looked up): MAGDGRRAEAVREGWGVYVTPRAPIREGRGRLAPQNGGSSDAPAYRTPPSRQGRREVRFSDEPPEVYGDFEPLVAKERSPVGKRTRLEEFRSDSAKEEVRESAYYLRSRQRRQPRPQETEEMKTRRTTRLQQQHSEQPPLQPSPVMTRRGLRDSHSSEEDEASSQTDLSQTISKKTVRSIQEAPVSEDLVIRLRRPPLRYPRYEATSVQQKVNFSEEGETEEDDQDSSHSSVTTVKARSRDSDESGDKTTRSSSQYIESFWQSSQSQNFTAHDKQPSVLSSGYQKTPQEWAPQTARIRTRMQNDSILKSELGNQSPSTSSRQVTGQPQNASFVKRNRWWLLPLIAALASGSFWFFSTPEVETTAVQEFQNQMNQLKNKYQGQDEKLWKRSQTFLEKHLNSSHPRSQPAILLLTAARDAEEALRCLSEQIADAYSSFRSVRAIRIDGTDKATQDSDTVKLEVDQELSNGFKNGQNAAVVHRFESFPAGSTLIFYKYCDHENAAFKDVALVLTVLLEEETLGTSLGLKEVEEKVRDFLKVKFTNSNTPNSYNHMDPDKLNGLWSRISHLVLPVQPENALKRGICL
Sequence of Left-right determination factor 2 (Homo sapiens) (O00292 whole entry, looked up): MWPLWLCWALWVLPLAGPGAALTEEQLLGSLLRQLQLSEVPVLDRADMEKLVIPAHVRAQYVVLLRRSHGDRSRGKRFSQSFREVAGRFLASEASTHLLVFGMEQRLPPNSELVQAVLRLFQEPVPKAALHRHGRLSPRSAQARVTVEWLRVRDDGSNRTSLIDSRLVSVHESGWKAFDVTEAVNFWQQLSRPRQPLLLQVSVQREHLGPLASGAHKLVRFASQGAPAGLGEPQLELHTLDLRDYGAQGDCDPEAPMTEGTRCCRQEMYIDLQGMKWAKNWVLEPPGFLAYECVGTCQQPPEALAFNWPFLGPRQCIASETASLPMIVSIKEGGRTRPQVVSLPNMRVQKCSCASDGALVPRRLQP
Sequence of Alpha-bungarotoxin (Bungarus multicinctus) (P60615 whole entry, looked up): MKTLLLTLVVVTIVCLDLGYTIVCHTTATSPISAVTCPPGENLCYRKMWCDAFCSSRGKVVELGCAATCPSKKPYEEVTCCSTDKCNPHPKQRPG
Sequence of Fibroblast growth factor 10 (Homo sapiens) (O15520 whole entry, looked up): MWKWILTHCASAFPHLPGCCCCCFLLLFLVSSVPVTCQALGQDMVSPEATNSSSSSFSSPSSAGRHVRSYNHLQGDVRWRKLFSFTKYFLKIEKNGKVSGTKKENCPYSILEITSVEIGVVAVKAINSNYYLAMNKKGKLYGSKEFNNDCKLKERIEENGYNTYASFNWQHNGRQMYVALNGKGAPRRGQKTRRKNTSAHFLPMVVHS
Sequence of Follistatin-related protein 3 (Homo sapiens) (O95633 whole entry, looked up): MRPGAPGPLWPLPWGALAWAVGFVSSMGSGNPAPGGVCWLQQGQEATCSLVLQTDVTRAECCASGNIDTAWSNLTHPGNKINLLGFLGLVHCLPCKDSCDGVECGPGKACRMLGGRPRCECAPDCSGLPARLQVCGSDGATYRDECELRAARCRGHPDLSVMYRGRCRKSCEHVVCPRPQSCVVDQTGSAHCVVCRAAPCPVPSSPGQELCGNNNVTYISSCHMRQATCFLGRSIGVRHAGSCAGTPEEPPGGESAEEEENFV
Sequence of Epidermal growth factor receptor (Homo sapiens) (P00533 whole entry, looked up): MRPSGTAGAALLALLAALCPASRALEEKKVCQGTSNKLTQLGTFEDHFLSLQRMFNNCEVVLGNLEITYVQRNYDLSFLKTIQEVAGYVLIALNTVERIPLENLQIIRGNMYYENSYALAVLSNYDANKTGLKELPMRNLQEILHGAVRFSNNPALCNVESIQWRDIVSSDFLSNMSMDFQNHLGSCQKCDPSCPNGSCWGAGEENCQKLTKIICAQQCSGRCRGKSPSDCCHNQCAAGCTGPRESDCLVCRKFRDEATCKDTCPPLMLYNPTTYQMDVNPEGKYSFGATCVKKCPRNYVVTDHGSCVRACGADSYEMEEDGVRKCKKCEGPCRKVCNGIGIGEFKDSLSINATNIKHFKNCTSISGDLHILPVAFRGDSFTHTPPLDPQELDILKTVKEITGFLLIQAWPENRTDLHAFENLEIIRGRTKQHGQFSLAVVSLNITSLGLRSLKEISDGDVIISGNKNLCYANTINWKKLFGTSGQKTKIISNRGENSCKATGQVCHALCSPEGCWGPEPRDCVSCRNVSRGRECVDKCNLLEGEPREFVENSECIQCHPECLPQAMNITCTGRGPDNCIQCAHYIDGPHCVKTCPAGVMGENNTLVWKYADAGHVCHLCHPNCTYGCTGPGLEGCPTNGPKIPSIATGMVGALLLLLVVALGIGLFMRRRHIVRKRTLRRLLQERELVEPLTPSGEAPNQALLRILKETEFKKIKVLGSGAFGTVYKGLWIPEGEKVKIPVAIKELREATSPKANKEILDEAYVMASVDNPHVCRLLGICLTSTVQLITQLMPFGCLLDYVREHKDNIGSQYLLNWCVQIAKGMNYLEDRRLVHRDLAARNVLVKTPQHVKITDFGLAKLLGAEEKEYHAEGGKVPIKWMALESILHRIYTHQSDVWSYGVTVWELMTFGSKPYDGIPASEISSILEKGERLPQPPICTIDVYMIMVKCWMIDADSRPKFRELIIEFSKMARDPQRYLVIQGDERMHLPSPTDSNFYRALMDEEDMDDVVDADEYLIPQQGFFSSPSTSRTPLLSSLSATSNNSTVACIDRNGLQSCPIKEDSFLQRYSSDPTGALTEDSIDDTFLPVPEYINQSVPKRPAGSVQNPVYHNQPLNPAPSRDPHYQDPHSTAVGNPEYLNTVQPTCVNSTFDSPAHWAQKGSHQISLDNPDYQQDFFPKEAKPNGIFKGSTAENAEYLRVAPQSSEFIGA
Sequence of Dickkopf-related protein 1 (Homo sapiens) (O94907 whole entry, looked up): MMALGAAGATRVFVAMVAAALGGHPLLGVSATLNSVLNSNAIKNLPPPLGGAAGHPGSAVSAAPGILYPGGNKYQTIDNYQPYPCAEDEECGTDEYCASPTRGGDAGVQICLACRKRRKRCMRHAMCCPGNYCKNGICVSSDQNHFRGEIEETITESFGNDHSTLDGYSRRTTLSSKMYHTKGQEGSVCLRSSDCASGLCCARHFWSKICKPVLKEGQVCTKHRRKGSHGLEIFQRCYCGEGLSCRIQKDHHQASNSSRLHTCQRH

Consider `Cc1ccc(/C=C/C=O)cc1`, for which the composite z-score in test [1] is 1.21; in test [2], -0.051; in test [3], 0.44; in test [5], -0.0586; in test [6], -0.472; in [7], -0.817. In addition, the composite z-score in [8] is -0.955; in [9], -0.0317; in test [10], 0.579; in [11] it was 0.134; in test [13], -0.419; in test [14], 0.619. In addition, the composite z-score in test [15] is -0.524; in test [16], -0.213; in test [17], -0.0146; in [18], -0.299; in test [19], -0.0785; in test [20], 0.185. For the same molecule, the z-score in test [4] was -0.0631 (inactive); in test [12] it was 0.626.
Take `O=C1C2C=CC(C(O)COCc3ccccc3)N(Nc3ccc([N+](=O)[O-])cc3)C2C(=O)N1c1ccccc1` (stereo not given): the composite z-score was found to be 1.06 in test [1]; 0.735 in test [2]; 0.889 in test [3]; 1.05 in test [5]; 1.32 in test [6]; 0.42 in [7]. For the same molecule, the composite z-score came out at 1.22 in test [8]; 0.111 in test [9]; 0.976 in test [10]; 1.44 in test [11]; 0.308 in test [13]; 0.823 in test [14]. Besides, the composite z-score is -0.432 in test [15]; 0.0317 in [16]; 0.213 in [17]; 0.525 in [18]; 0.548 in test [19]; 1.31 in test [20]. For the same molecule, the z-score was -1.44 (inactive) in [4] and -1.36 in [12].
With `[N-]=[N+]=Nc1ccccc1C[C@@]1(C(=O)N2CCCCC2)N=C(c2ccc(OCCCO)cc2)O[C@@H]1c1ccccc1`, the composite z-score in test [1] is 1.18; in [2], 0.901; in test [3] it was 1.07; in test [5], 0.465; in [6], 1.29; in [7], -0.209. The composite z-score in test [8] was 0.112; in [9], -0.174; in [10] it was 0.803; in test [11], -0.108; in test [13] it was 0.0334; in test [14], 1.83. Further, the composite z-score in test [15] is 0.914; in test [16], -0.0459; in test [17], -0.0904; in test [18], 1.79; in [19], 1.52; in test [20], 1.07. In addition, the results for the z-score in [4] and in [12] were -0.969 (inactive) and -1.2, respectively.
`CCOC(=O)C1=C[C@@H](C(C)C)N(S(=O)(=O)c2ccc(C)cc2)[C@H]1c1ccccc1F`: the composite z-score was 0.906 in test [1]; 0.398 in test [2]; 0.603 in test [3]; 0.668 in test [5]; 0.791 in test [6]; 0.6 in [7]. Also, the composite z-score amounted to 0.965 in test [8]; 0.336 in [9]; 0.442 in [10]; 1.34 in test [11]; 0.605 in test [13]; 1.74 in test [14]. The composite z-score is 0.0462 in test [15]; -0.001 in test [16]; 0.116 in test [17]; 0.541 in [18]; 1.08 in test [19]; 1.39 in test [20]. For the same molecule, the z-score is 1.2 (inactive) in test [4] and -2.04 in test [12].
`CCCCC(=C=CC[C@@H](O)c1ccc(CO)o1)CCO`: the composite z-score in test [1] is 0.175; in test [2], -0.119; in test [3] it was -0.479; in test [5] it was 0.788; in [6], 0.621; in test [7] it was -0.617. Also, the composite z-score in test [8] is -0.0762; in [9] it was 0.294; in [10], 1.26; in [11], 0.378; in test [13] it was 0.38; in [14], -0.111. The composite z-score in test [15] is -0.641; in test [16], -0.0462; in [17], 0.365; in test [18], -0.158; in test [19], 0.148; in test [20], -0.168. For the same molecule, the z-score in test [4] was 0.37 (inactive); in test [12] it was -0.379.
On to `CC#CC(=O)Oc1ccc(Br)cc1C=CC(=O)OCC`, for which the composite z-score is -0.384 in test [1]; 0.321 in test [2]; 0.481 in test [3]; -0.0853 in [5]; -0.108 in test [6]; -0.257 in test [7]. Besides, the composite z-score in test [8] is 0.137; in test [9], -0.382; in test [10], 1.24; in test [11], 1.23; in test [13], -0.034; in test [14], -0.323. Also, the composite z-score was -0.465 in test [15]; -0.0154 in test [16]; 0.42 in test [17]; 0.302 in test [18]; 0.286 in [19]; 0.683 in test [20]. Besides, the z-score in test [4] is 1.07 (inactive); in [12], -2.4.
